Source: PubChem BioAssay (NCATS)
“And” between values parts separate entries of the source, which are not always exact repeats. Equal values may be shown once. Results filed as inconclusive are left out. Values without a mark were called inactive. Calls come from the whole dose curve; as a rule, active = well fitted activation curve with a large enough effect; inconclusive = small, poorly fitted or top-dose-only effect; inactive = flat fitted curve, though single readings scatter.

Experiment: qHTS assay for environmental chemicals that activate the Aryl hydrocarbon Receptor (AhR) signaling pathway (AID 651777); note: % of control where 0% means no effect; nearly all actives have a fitted effect of over 15% in size
Conditions: 1A2-DRE human hepatoma cells, luciferase, 24 h; activation: stronger effect = higher value
Description: National Center for Advancing Translational Sciences [NCATS]
NIH Chemical Genomics Center [NCGC]
U.S. Environmental Protection Agency [EPA]
National Institutes of Environmental Health Sciences [NIEHS]
National Toxicology Program [NTP]
The Aryl hydrocarbon Receptor (AhR) plays a critical role in the development of cancer or neoplasm and its formation is most likely due to genetic mutations and the influence of environment. Exposure to environmental pollutants such as polycyclic aromatic hydrocarbons (PAH), their halogenated derivatives and heterocyclic amines causes the induction of phase I and II enzymes. The transcriptional activation of CYP1A2 is directly regulated by AhR.
A cell based assay (1A2-DRE cells, developed by Puracyp, Inc., CA) was used to assess the activation of AhR. Human hepatoma cells were stably transfected with the dioxin response element (DRE) and CYP1A2 promoter fused to a luciferase gene. Increased luciferase activity can be used to identify the compounds that cause the induction of CYP1A2 and AhR activation.
1,200 cells in 5 uL/well were dispensed into white wall/solid bottom 1536-well plates using a Multidrop Combi (Thermo Scientific) dispenser. Following transfer of 23 nL compound or DMSO vehicle by a pin tool, the plates were incubated 24 hr at 37 C and 5% CO2. 5 ul One-Glo (Promega) was then added to each well and following 30 min incubation at room temperature, luciferase activity was quantified on a ViewLux CCD-based plate reader.

SMILES	activation
CC(=O)CC(C)C	-0.041%
S=C([S-])NCCNC(=S)[S-].[Zn+2]	0.897% and 8.85% and 0.332%
[O-]/[N+](=N\O)c1ccccc1	5.58%
CC1CCCO1 (stereo not given)	2.22%
CCOCCO	-0.327%
O=P(O)(OCc1ccccc1)OCc1ccccc1	1.44%
CCN(C(=O)N(CC)c1ccccc1)c1ccccc1	-1.64%
Cc1ccc(Cl)cc1	-0.186%
O=Cc1c(Cl)cccc1Cl	1.15%
Cc1cc(C)cc(N)c1	2.65%
Cc1cc(C)cc(O)c1	-0.55%
CC1=C(/C=C/C(C)=C/C=C/C(C)=C\C=O)C(C)(C)CCC1	6.53%
CC=C(Cl)Cl	-0.394%
O=C(O)CCSSCCC(=O)O	-0.395%
COc1ccc(N)c(OC)c1	3.03%
CNc1ccc([N+](=O)[O-])cc1	1.91%
NCCCCCCN	0.0666%
CC(C)(O)CCC(C)(C)O	1.58%
O=C(O)c1ccc(Cl)cc1Cl	-0.705%
O=C(O)c1c(Cl)cccc1Cl	-0.92%

SMILES	activation
O=[N+]([O-])c1ccc(NCCO)c(OCCO)c1	0.85%
Nc1cccc2c(=O)[nH][nH]c(=O)c12	0.365%
CC(C)(C)OCC1CO1 (stereo not given)	2.26%
O=Cc1ccc(CO)o1	-1.71%
CC1CCC2CC1C2(C)C (stereo not given)	-0.275%
Cc1ccc(C(=O)O)cc1	-0.0785%
Cc1c(C(=O)O)cccc1[N+](=O)[O-]	1.63%
O=C(O[C@@H](C(=O)O)[C@@H](OC(=O)c1ccccc1)C(=O)O)c1ccccc1	-0.0103%
CC1(N)CCC(C(C)(C)N)CC1 (stereo not given)	-0.642%
O=[N+]([O-])c1ccc(CCO)cc1	0.416%
COc1ccccc1[N+](=O)[O-]	0.316% and 0.0004%
CCCOCC(C)OCC(C)O (stereo not given)	-2.16%
CCNc1cc(O)ccc1C	6.45%
C[C@@H]1CC2(OC3C[C@@]4(C)C5=CC[C@H]6C(C)(C)C(O[C@@H]7OC[C@@H](O)[C@H](O)[C@H]7O)CC[C@@]67C[C@@]57CC[C@]4(C)C31)OC(O)C1(C)OC21 (stereo not given in full)	-0.875%
O=C(Cl)c1ccccc1[N+](=O)[O-]	0.05%
O=C1OC(=O)c2cc([N+](=O)[O-])ccc21	-0.234%
C=C(C)C(=O)OCC(C)O (stereo not given)	0.365%
CCCOCC(C)O (stereo not given)	1.17%
C=CC(=O)NC(C)C	-0.429%
CCCCCNCCCCC	0.294% and -0.372%
